# Assay outcomes (PubChem BioAssay)
# Shown are actives, neighbours in structure and some others; about 19% of the full set was active somewhere.
# HT1080NT lethal: kills 2HG-producing HT-1080-NT fibrosarcoma cells | HT-1080-NT fibrosarcoma viability, CellTiter-Glo ATP luminescence, 48 h | Potency, µM (series often up to 46.1 µM), for inactives: at the top dose activity, negative = less viability, usual class: cytotoxic | 360,000 compounds, 1.6% hits | AID 686970;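 note: NT is the 2HG producing partner of a matched IDH1 knockdown line; potency is the fitted concentration of half-maximal effect; 0% = DMSO-treated cells and -100% = media-only wells without cells; nearly all actives have a fitted effect of over 55% in size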
#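 Luminescent CellTiter-Glo readout after 48 hours of compound exposure at 37 degrees C defined viability of HT-1080-NT cells. Activity was normalized to DMSO wells and cell-free media wells; concentration-response curves were fitted and assigned curve classes.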
# IL-1B inflam inh: inhibitors of inflammasome signaling (IL-1 beta secretion); THP-1 LPS/ATP IL-1B secretion, AlphaLISA, 16 h; hits give low values; activity change, % at 57.5 µM; 360,000 compounds, 4.7% hits; AID 743279; in the data active = activity change below about -50%; inconclusive = mostly about -30% to -49%
#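 THP-1 cells pretreated 1 hr with compounds (up to 57.5 uM final), then stimulated with LPS (250 ng/mL final) plus ATP (1.25 mM final); secreted IL-1B measured by AlphaLISA after 16 hr, decreased signal indicating inhibition.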
# TDP1 cell noCPT: qHTS for Inhibitors of human tyrosyl-DNA phosphodiesterase 1 (TDP1): qHTS in cells in absence of CPT. DT40 Tdp1-/- hTDP1 cells, no CPT, ATP luminescence, 48 h. Potency, µM (top dose mostly 46.2 µM), without a hit: at the highest dose activity change, negative = growth inhibition, usual class: inhibitors. 420,000 compounds, 15% hits; note: potency is the fitted concentration of half-maximal effect; nearly all actives have a fitted effect of over 55% in size
#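 A cellular qHTS used chicken DT40 cells lacking endogenous Tdp1 but carrying stably transfected human TDP1. Compounds were applied without camptothecin, and cell growth kinetics were judged by ATP-dependent luminescence after ≥48 hr.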
# HT1080 IDH1KD tx: kills HT-1080 cells with IDH1 knockdown. HT-1080 IDH1 knockdown viability, ATP luminescence, 48 h. Potency, µM (top dose mostly 46.1 µM), without a hit: at the highest dose activity, negative = toxicity, actives largely listed as cytotoxic. 360,000 compounds, 2% hits;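 note: potency is the fitted concentration of half-maximal effect; 0% = DMSO wells and -100% = cell-free medium wells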
#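 Knockdown cells (IDH1KD HT-1080) received compounds 2 h after plating at 750 cells/well and were kept 48 h at 37 °C in 5% FBS RPMI. A CellTiter-Glo luminescence read gave % activity for curve fitting.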
# DT40 TDP1 CPT: growth inhibition of DT40 Tdp1-/-;hTDP1 cells with camptothecin (screen for TDP1 inhibitors) | Potency, µM (highest dose often 46.2 µM), inactives show at the top dose activity change, negative = growth inhibition, usual class: inhibitors | 420,000 compounds, 12% hits | chicken DT40 Tdp1-/-;hTDP1 cells + 20 nM CPT, ATP luminescence, 48 h | AID 686979; note: potency is the fitted concentration of half-maximal effect; nearly all actives have a fitted effect of over 55% in size
#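 Chicken DT40 Tdp1-/- cells complemented with human TDP1, 400 cells/well, exposed to compounds plus 20 nM camptothecin for at least 48 h at 37 C; viability read as ATP content by CellTiter-Glo luminescence.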
# Numbers without * were called inactive; ? = inconclusive; / = no result shown; [ ] = remark or other dose. Unless noted, calls come from the whole dose curve; as a rule, active = well fitted curve in the direction sought with a large enough effect; inconclusive = small, poorly fitted or top-dose-only effect, or another doubt; inactive = no such curve, though single readings can be large; an effect the other way counts as inactive or inconclusive. Unless noted, % is set by controls: 0 for no effect and ±100 for the full control effect.
SMILES,HT1080NT lethal,IL-1B inflam inh,TDP1 cell noCPT,HT1080 IDH1KD tx,DT40 TDP1 CPT
CCc1ccc(N(C(=O)c2snc(C(N)=O)c2N)C(C(=O)NC2CCCC2)c2ccco2)cc1 (configuration not stated),?,-64*,?,?,?
CCOc1cc(S(=O)(=O)N2CC=C(c3ccc(F)cc3)CC2)c(OCC)cc1-n1cnnn1,-3%,40,10µM*,-41%[9.24 µM],15µM*
C=CCn1c(=O)c2c3c(sc2n2c(Nc4ccccc4)nnc12)CCCC3,-15%,-19,10µM*,-4%,8.9µM*
COCc1cc(C)nc(SCc2ccc(Br)cc2)c1C#N,7%,11,?,-1%,18%
Cc1c(Cl)cccc1NC(=O)CN1C(=O)COc2ccc(S(=O)(=O)N3CCCCCC3)cc21,/,/,?,/,16µM*
CNc1ncnc2c1ncn2[C@H]1CN(Cc2ccc3c(c2)OCO3)C[C@@H](CO)O1,5%,-8,?,0%,12µM*
CC(=O)Nc1ccc(NC(=O)Nc2sc3nc4n(c(=O)c3c2C)CCC(C)CC4)cc1 (configuration not stated),/,/,-9%,/,-1%
O=C(N/N=C/c1cc([N+](=O)[O-])cc([N+](=O)[O-])c1O)C(O)(c1ccccc1)c1ccccc1,6%,23,4%,8%,36%
Cc1ccccc1CNC(=O)CN1C(=O)C2CCCCN2c2ccc(C(=O)N3CCCC3)cc21 (configuration not stated),/,/,-26%,/,-15%
O=[N+]([O-])c1c(C(Cl)Cl)nn(-c2ccccc2)c1N1CCOCC1,-12%,-81*,-27%,-9%,?
CC1CC(C)CN(C(C(=O)NC2CCCCC2)c2cc3ccccc3o2)C1 (configuration not stated),?,-28,26µM*,?,?
CCOC(=O)c1c(C)n(-c2ccccc2)c2ccc(OC(=O)c3ccccc3Cl)cc12,/,/,16µM*,/,?
Cc1ccc(/C=C/C(=O)N2CCCN(C(=O)/C=C/c3ccc(C)cc3)CC2)cc1,-12%,-17,15µM*,-21%,?
O=C(COc1ccc2ccccc2c1)Nc1ccncc1,-16%,0,16µM*,-26%,?
CCOc1cc(C(=O)OC(C(=O)NC(=O)NC)c2ccccc2)ccc1OCC(=O)N1CCOCC1 (configuration not stated),1%,14,18µM*,7%,18µM*
CC(C)=CCC[C@H](C)C[C@@H]1Cc2[nH]c(=S)[nH]c(=O)c2[C@@H](c2ccc(F)cc2)O1,-22%,86,26µM*,-26%,?
COc1ccc([C@H]2N[C@]3(CCCN(Cc4ccccc4)C3=O)[C@H]3C(=O)N(Cc4ccccc4)C(=O)[C@@H]23)cc1,0%,-10,?,-4%,-7%
O=C(CCl)N(c1ccccc1)c1c[nH]c2ccccc12,?,-100*,2.9µM*,6.5µM*,2.3µM*
CN(CCOc1ccc(Cl)cc1)C(=O)c1cccc(S(=O)(=O)N2CCN(c3ccccc3)CC2)c1,-19%,-15,6.5µM*,-24%,15µM*
Cc1sc2nc(COC(=O)c3ccc(N4CCCC(C)C4)c([N+](=O)[O-])c3)[nH]c(=O)c2c1C (configuration not stated),3%,8,16µM*,-2%,?
CCCCNC(=O)c1nc(C2CCN(S(=O)(=O)c3ccc(C(F)(F)F)cc3)CC2)oc1-c1ccccc1,-23%,11,7.3µM*,-11%,5.8µM*
CN(C1CCCCC1)S(=O)(=O)c1ccc2c(c1)c(=O)c(C(=O)N1CCN(c3ccccc3)CC1)cn2C,/,/,0%,/,-11%
CC1C/C(=C/c2ccncc2)C(=O)/C(=C/c2ccncc2)C1 (configuration not stated),?,-84*,0.58µM*,3.7µM*,0.65µM*
CN(c1cccc(NC(=O)COc2ccc(Cl)cc2Cl)c1)S(C)(=O)=O,-18%,?,?,?,21µM*
COCc1nnc(NC(=O)c2ccc(S(=O)(=O)N3CCCc4ccccc43)cc2)o1,15µM*,105,?,21µM*,23µM*
SMILES,HT1080NT lethal,IL-1B inflam inh,TDP1 cell noCPT,HT1080 IDH1KD tx,DT40 TDP1 CPT
O=[N+]([O-])CC(=Nc1ccc(Cl)cc1)N/N=C\c1oc(O)c2ccccc12,0%,9,?,0%,?
O=c1cc(CSc2nc(NCc3ccccc3)c3ccccc3n2)nc2ccc(Cl)cn12,4%,11,12µM*,4%,16µM*
NCc1cn(Cc2ccccc2)nc1-c1ccccc1,/,/,?,/,11µM*
COc1ccc(-n2c(=O)cc(N3CCN(c4ccccc4)CC3)[nH]c2=O)cc1,9%,22,-26%,-1%,-9%
CN1CCC(NC(=O)Nc2ccc(Br)cc2)CC1,-21%,-2,?,3%,-15%
CN(C(=O)c1cc(-c2cccs2)nn1-c1ccccc1)C1CCS(=O)(=O)C1 (configuration not stated),3%,12,10%,8%,-3%
CC(C)(C)OC(=O)C(C)(C)O/N=C(\C(=O)O)c1csc(N)n1,0%,10,2%,0%,10%
O=S(=O)(NCC(c1ccco1)S(=O)(=O)c1cccs1)c1ccccc1 (configuration not stated),/,/,-28%,/,?
CCC1CSC(=Nc2ccc(C)cc2)N1C(=O)CN1C(=O)NC2(CCCC2)C1=O (configuration not stated),-23%,-1,-2%,-22%,-13%
CC(C)(C)n1nnnc1C(c1cc2ccccc2o1)N(CCC#N)Cc1ccccc1 (configuration not stated),-3%,25,?,3%,?
COc1ccccc1C(=O)Nc1nc(-c2ccc(S(=O)(=O)N3CCOCC3)cc2)cs1,?,?,2.3µM*,?,2.6µM*
COc1ccc(C2C3=C(Nc4ncnn42)c2ccccc2CCC3)cc1 (configuration not stated),-5%,-1,-25%,-2%,0%
CCOc1ccc(Cc2c(Cl)nc(SC)nc2N(C)C)cc1,?,0,16µM*,?,18µM*
CCc1ccc2nc(SCC(=O)Nc3nnc(C)s3)c(C)cc2c1,-4%,-6,?,-3%,9.2µM*
COc1ccccc1-c1cc2nc(C)c(CCC(=O)NC(C)CCc3ccco3)c(C)n2n1 (configuration not stated),2%,-21,21µM*,-12%,23µM*
CCc1ccccc1NC(=O)Cn1c(SCc2ccc(F)cc2)nc2ccncc21,/,/,0%,/,-22%
